Here are results for four molecules from PubChem BioAssay.

SMILES strings stand for the structures. “And” between values parts separate entries of the source, which are not always exact repeats. Equal entries are not always repeated. For some assays here: Entries with a potency or affinity are not part of this list. The source made the active and inactive calls.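 Rule for the calls, unless noted: active = compounds whose cell count with miR-34 switched on is under 0.7 times the count with it off; inactive = the rest.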

Experiment [1] concerns the target 6-phosphogluconate dehydrogenase, decarboxylating (Homo sapiens) (UniProt P52209). Nature of the experiment: inhibition of human phosphogluconate dehydrogenase – biochemical, recombinant enzyme, NADPH absorbance, primary screen (AID 1159550;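 active = at least 20% inhibition of 6-phosphogluconate dehydrogenase activity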). The settings on record: recombinant 6PGD, NADPH absorbance 341 nm; at 10 µM; stronger effect = higher value.
A short description of experiment [2]: EMT-state selective cytotoxicity in co-culture – imaging, PC-3E GFP, TEM4-18 mCherry, primary screen (AID 1345086;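 active = compounds killing one labelled cell type while sparing the other, by normalised counts and ratio limits, not self-fluorescent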;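 for all read-outs here: cells exposed to compound for 72 h before imaging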;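 for red/green cell ratio (normalised): normalised mesenchymal count divided by normalised epithelial count so high means epithelial killing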). The settings on record: PC-3E GFP / TEM4-18 mCherry co-culture, imaging cell counts, at 1 µM; for red/green cell ratio (normalised): actives lie on both sides, counts scaled to control wells, 1 = unselective.
Experiment [3] can be described thus: viability loss with induced miR-34 in A549 – imaging, A549 dox-inducible miR-34, nuclei and caspase counts, primary screen (AID 1347080). The settings on record: A549 miR-34 inducible, Hoechst nuclei count, 48 h.
Experiment [4] can be described thus: MELAS cybrid and Rieske KO viability enhancers – cell-based, MELAS cybrids, Rieske KO mouse fibroblasts, CellTiter-Glo, primary screen (AID 1508586;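 active = mean z-score across replicates of 1.96 or higher in either the MELAS or the Rieske mutant cell line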;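 note: z relative to plate mean and SD of compound and empty wells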). The settings on record: low glucose.
Experiment [5] deals with NAD(+) hydrolase SARM1 (Homo sapiens) (UniProt Q6SZW1). Nature of the experiment: blocking NAD cleavage by SARM1 SAM-TIR – cell lysate, NAD-Glo luminescence (AID 1508614;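 active = compound whose remaining NAD level is above about 45 nM, limit read from the data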;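 note: higher remaining NAD means stronger inhibition of SARM1 NADase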). The settings on record: SAM-TIR HEK293T lysate NADase, at 1 µM, stronger effect = higher value.
NAD(+) hydrolase SARM1 (Homo sapiens), sequence (Q6SZW1 whole entry, looked up, the tested form may be a part): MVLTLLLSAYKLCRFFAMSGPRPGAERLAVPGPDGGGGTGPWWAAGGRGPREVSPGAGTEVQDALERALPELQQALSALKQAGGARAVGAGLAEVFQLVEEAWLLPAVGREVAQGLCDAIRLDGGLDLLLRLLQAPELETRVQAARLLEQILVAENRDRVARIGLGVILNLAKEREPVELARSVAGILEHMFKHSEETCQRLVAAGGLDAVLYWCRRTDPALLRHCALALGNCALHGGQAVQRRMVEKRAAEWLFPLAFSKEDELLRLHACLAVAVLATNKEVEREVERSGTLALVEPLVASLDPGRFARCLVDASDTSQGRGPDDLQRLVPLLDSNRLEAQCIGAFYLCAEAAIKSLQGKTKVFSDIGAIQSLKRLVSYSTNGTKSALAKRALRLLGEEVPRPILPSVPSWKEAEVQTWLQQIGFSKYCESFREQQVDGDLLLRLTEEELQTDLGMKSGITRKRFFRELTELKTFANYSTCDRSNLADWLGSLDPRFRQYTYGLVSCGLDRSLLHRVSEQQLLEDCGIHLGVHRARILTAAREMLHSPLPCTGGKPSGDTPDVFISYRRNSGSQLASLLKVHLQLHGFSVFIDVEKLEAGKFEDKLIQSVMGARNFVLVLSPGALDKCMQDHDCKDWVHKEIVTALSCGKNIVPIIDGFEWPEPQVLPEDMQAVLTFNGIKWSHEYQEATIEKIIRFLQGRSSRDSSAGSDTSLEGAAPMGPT
For experiment [6], the target named is Mitogen-activated protein kinase 7 (Homo sapiens) (UniProt Q13164). The experiment can be described thus: Gal4-ERK5 driven luciferase induction – cell-based, HTS, primary screen (AID 1508626;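 active = luciferase signal above three times the same-plate solvent-only control wells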;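 note: luciferase driven by Gal4-ERK5 fusion binding five Gal4 sites before minimal TATA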). The settings on record: HeLa Gal4-ERK5 transactivation, 18 h, at 5 µM, stronger effect = higher value.
Mitogen-activated protein kinase 7 (Homo sapiens), sequence (Q13164 whole entry, looked up, the tested form may be a part): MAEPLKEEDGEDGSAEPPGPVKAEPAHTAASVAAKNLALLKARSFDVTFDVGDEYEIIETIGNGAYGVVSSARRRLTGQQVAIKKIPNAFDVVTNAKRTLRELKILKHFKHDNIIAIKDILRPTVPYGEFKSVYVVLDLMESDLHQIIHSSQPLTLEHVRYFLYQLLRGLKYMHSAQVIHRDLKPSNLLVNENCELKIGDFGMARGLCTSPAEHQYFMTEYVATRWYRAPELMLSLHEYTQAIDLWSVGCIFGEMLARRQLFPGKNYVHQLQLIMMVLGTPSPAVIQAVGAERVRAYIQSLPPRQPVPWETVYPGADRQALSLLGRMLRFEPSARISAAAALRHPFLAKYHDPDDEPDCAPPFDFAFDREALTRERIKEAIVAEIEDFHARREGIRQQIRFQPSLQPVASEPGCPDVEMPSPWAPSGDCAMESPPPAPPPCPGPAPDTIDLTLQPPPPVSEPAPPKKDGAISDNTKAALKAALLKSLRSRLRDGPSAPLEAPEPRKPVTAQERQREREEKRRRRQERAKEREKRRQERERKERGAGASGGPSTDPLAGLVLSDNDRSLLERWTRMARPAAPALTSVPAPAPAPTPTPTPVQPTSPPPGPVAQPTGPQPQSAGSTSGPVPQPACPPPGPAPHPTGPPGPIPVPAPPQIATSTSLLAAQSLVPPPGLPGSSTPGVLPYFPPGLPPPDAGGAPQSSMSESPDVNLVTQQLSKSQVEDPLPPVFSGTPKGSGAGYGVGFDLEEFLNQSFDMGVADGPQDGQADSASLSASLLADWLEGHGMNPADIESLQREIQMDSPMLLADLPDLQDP
Experiment [7] in a line: blockers of polyQ-driven CASP3 activation – cell-based (AID 1583). The settings on record: polyglutamine-induced caspase-3 activation, cell assay; stronger effect = higher value;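 tested at 10 µM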.
Experiment [8] is described as follows: yeast 75Q aggregation reduction – 75Q-TubU reporter (AID 1593). The settings on record: Yeast 75Q polyglutamine aggregation reporter.
Experiment [9] is described as follows: restoration of touch response, mutant HTT neurons – whole organism, C. elegans mechanosensory neurons, N-terminal huntingtin (AID 1599). The settings on record: C. elegans polyQ-huntingtin mechanosensory neurons, stronger effect = higher value.
Experiment [10] is described as follows: blockers of cytochrome c efflux from mitochondria – biochemical, purified mitochondria (AID 1603).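 Note: mouse liver mitochondria challenged with calcium chloride; signal normalized to the plate average as 100%.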 The settings on record: stronger effect = lower value.
The nature of experiment [11]: polyglutamine aggregate formation blockers (AID 1604). The settings on record: polyglutamine-induced protein aggregation inhibition assay; stronger effect = higher value; tested at 2.5 µM.
Experiment [12] can be described thus: glutamate transport activators, MN-1 cells, MN-1 cell line (AID 1612).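 Note: tested at 1 µM final; 0% = mean of DMSO vehicle wells on each plate; positive means more glutamate uptake than control and negative means less.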 The settings on record: MN-1 motor neuron cells, stronger effect = higher value.
The nature of experiment [13]: GFP-Q80 aggregate reduction, neuronal-like cells, cell-based, NGF-treated PC12, GFPQ80 (AID 1614).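 Note: lower means fewer inclusions and 0 means no inclusions at all.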 The settings on record: PC12 NGF-treated GFP-polyQ80 inclusion reduction.
Experiment [14] is described as follows: 75Q-TubH aggregate inhibition, S. cerevisiae, yeast (AID 1616). The settings on record: S. cerevisiae 75Q-TubH polyglutamine aggregation suppression; stronger effect = higher value.
Experiment [15] can be described thus: compounds altering circadian rhythm period length – cell-based, LOPAC library, luminescence reporter (AID 2774; call rule not given here;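 note: values are relative to mean of DMSO wells on each plate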). The settings on record: circadian reporter cells, at 7 µM, actives lie on both sides.
Experiment [16] can be described thus: P. berghei load reduction in hepatocytes – cell-based, HepG2, luciferase luminescence, HepG2 viability, primary screen (AID 624349; in the data active = parasite load remaining mostly below about 12%, no sharp cut-off; inactive = mostly above about 10%;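 note: 100% = mean of DMSO negative control wells on the same plate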). The settings on record: P. berghei liver stage in HepG2, luciferase luminescence, concentration not given here; parasite load remaining: stronger effect = lower value; viability: measured here: HepG2 viability without parasites.
Experiment [17] has as its system Hepatitis C virus NS3 helicase. The experiment can be described thus: blockers of NS3h binding to ssDNA – biochemical, fluorescence polarization, LOPAC1280 library, primary screen (AID 687035; in the data active = inhibition above about 37%). The settings on record: Purified HCV NS3 helicase, Cy5-dT15 ssDNA binding fluorescence polarization; stronger effect = higher value; concentration not given here.
Experiment [18] in a line: blockers of cellular phospholipid synthesis – cell-based, LOPAC library, screen 4, primary screen (AID 1347384; call rule not given here). The settings on record: animal cells, phospholipid biosynthesis inhibition screen; at 10 µM.
Experiment [19] can be described thus: galactose survival enhancers in mitochondrial complex I cybrids – cell-based, galactose medium, ATP luminescence, primary screen (AID 1645843;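 active = z-score of at least 1.8 in each of two replicates, scored against plate mean and spread of sample wells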;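 note: positive z means more ATP and so rescue of galactose-driven cybrid death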). The settings on record: complex I mutant cybrid cells, 72 h, stronger effect = higher value.
Where [20] appears, read: measured here: epithelial PC-3E GFP cell survival.
[21] abbreviates: measured here: mesenchymal TEM4-18 mCherry cell survival.
Where [22] appears, read: stronger effect = lower value, cell number ratio, induced over uninduced.
Setting [23] is: measured here: relative caspase fold change +Dox/-Dox.
[24] abbreviates: measured here: total cells with miR-34 induction, stronger effect = lower value.
Setting [25] is: measured here: total cells without miR-34 induction.
Setting [26] is: MELAS cybrid survival, CellTiter-Glo 48 h, stronger effect = higher value.
[27] abbreviates: Rieske KO mouse fibroblast survival, CellTiter-Glo 72 h.

6-phosphogluconate dehydrogenase, decarboxylating (Homo sapiens), sequence (P52209 whole entry, looked up): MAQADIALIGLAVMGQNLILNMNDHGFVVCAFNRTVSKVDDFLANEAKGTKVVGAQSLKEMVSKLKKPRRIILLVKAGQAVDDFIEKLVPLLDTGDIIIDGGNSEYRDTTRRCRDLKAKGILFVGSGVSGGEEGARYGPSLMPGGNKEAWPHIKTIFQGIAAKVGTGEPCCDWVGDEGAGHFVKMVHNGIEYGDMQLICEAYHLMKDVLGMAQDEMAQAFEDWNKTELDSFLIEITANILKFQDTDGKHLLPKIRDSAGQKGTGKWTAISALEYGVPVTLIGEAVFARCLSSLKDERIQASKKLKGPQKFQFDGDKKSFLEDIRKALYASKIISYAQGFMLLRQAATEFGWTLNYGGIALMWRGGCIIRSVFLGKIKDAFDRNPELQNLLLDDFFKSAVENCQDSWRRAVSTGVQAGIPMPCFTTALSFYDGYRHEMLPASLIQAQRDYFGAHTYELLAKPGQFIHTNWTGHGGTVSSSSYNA

For the molecule `CC(C)(C)NC[C@H](O)c1ccc(O)c(CO)c1`, the inhibition in experiment [1] is -0.348% (inactive). The red/green cell ratio (normalised) in [2] is 0.77 (inactive). In addition, the normalised cell number is 1.2 in experiment [2] (setting [20]) and 0.92 in experiment [2] (setting [21]). Further, the fold change is 0.873 (inactive) in experiment [3] (setting [22]) and 1.01 in experiment [3] (setting [23]). Also, the cell count in [3] (setting [24]) is 7950; in experiment [3] (setting [25]), 9100. In addition, the z-score in experiment [4] (setting [26]) is 0.715 (inactive); in [4] (setting [27]) it was -0.611. The remaining NAD in [5] was 10 nM (inactive). Further, the luciferase signal in experiment [6] is 112 AU (inactive).

In the case of `NCCSSCCN`, the inhibition was 34.8% in experiment [7], -2% (inactive) in experiment [17] and 7.72% (inactive) in experiment [1]. In addition, the score in experiment [8] turned out to be 1.31. In addition, the rescue above control in [9] was -5.12. The cytochrome c release ratio in [10] is 1.22. The same molecule registered an inhibition of aggregation in experiment [11] of 47.1%. Further, in experiment [12], the glutamate uptake change came to 15.5%. In experiment [13], this molecule displayed an inclusion score of 2. Moreover, the aggregation suppression score in [14] was found to be 1.2. Also, the period change in experiment [15] was -0.055 h (inactive). In [16], the parasite load remaining was 165% (inactive). For the same molecule, in experiment [16], the viability was 85.4%. In addition, the red/green cell ratio (normalised) in [2] was 0.92 (inactive). Moreover, the results for the normalised cell number in experiment [2] (setting [20]) and in [2] (setting [21]) were 1.09 and 1.01, respectively. Also, the fold change in experiment [3] (setting [22]) is 1.02 (inactive); in experiment [3] (setting [23]), 2.84. Further, the figures for the cell count in experiment [3] (setting [24]) and in experiment [3] (setting [25]) were 10300 and 10100, respectively. Besides, in experiment [18], the call was inactive. In addition, the luciferase signal in experiment [6] is 76 AU (inactive). Besides, the z-score in experiment [19] was -0.04 (inactive).

For the molecule `CN1CCc2cccc3c2C1Cc1ccc(O)c(O)c1-3` (configuration not stated), the inhibition was 1.43% in [7], -6% (inactive) in experiment [17] and -2.58% (inactive) in experiment [1]. Besides, the score in experiment [8] amounted to 0.79. This molecule gave a rescue above control in experiment [9] of 3.21. The cytochrome c release ratio in experiment [10] is 0.9. In experiment [11], this molecule returned an inhibition of aggregation of 85.7%. The glutamate uptake change in [12] was 14%. For the same molecule, in experiment [13], the inclusion score amounted to 2. Further, in [14], the aggregation suppression score worked out at 1.03. Also, the period change in experiment [15] was 0.35 h (inactive). The parasite load remaining in experiment [16] was 9.7% (inactive) and 18.2% (inactive). For the same molecule, the viability in experiment [16] is 65% and 86.9%. In experiment [2], the red/green cell ratio (normalised) was 1.13 (inactive). The normalised cell number in experiment [2] (setting [20]) turned out to be 1.2; in [2] (setting [21]) it was 1.36. Also, the fold change in experiment [3] (setting [22]) is 0.965 (inactive) and 0.839 (inactive); in experiment [3] (setting [23]), 2.09 and 1.99. Also, the cell count in experiment [3] (setting [24]) is 7940 and 8770; in experiment [3] (setting [25]) it was 8230 and 10400. The result in experiment [18] was inactive. In addition, the z-score in [19] was -1.52 (inactive).

Take `COc1c2ccoc2cc2oc(=O)ccc12`: the inhibition in experiment [7] is -19.8%; in [1] it was -3.29% (inactive). The molecule further gave a score in [8] of 1.02. In addition, the rescue above control in experiment [9] worked out at 6.75. The cytochrome c release ratio in [10] was 1.07. Also, the inhibition of aggregation in experiment [11] came to 80.3%. Also, in experiment [12], the glutamate uptake change is -26.6%. Moreover, the inclusion score in experiment [13] was determined as 2. Also, the aggregation suppression score in experiment [14] turned out to be 0.569. Moreover, in experiment [2], the red/green cell ratio (normalised) was 0.94 (inactive). The normalised cell number is 1.1 in experiment [2] (setting [20]) and 1.03 in [2] (setting [21]). Also, the fold change in experiment [3] (setting [22]) is 0.859 (inactive); in experiment [3] (setting [23]) it was 0.824. Moreover, the cell count in experiment [3] (setting [24]) stood at 8190; in experiment [3] (setting [25]), 9530. Further, the values for the z-score in [4] (setting [26]) and in [4] (setting [27]) were -0.332 (inactive) and -0.177, respectively. Further, in experiment [5], the remaining NAD was 10 nM (inactive). For the same molecule, in experiment [6], the luciferase signal was 28 AU (inactive).
